The results in this text go back to PubChem BioAssay.

Values joined by “and” are separate entries in the source; they are usually repeats but may differ in a detail not shown here. Equal values may be shown once. Peptide text beside a SMILES is read from it. * marks the point of attachment. CH2Cl = ClC*

The nature of the test: viability loss with induced miR-34 in A549 – imaging, A549 dox-inducible miR-34, nuclei and caspase counts, primary screen (AID 1347080). Also: test concentration not given here. The note with it: A549 miR-34 inducible, Hoechst nuclei count, 48 h; measured here: relative caspase fold change +Dox/-Dox.
Turning to `N#CC(C#N)=NNc1ccc(OC(F)(F)F)cc1`, the fold change turned out to be 0.834.

`CCCC(=O)N[C@H]1CCOC1=O`: the fold change stood at 0.504.

For `CCCCC/C=C\C/C=C\C/C=C\C/C=C\CCCC(=O)NC(CO)CO`, the fold change came to 0.877.

In the case of `C=C(C)[C@@H]1CCC(C)=C[C@H]1c1c(C)cc(O)cc1O`, the fold change came out at 0.916.

In the case of `CCCCCC(=O)N[C@H]1CCOC1=O`, the fold change was determined as 0.721.

Take `C=C1[C@@H](C)[C@H]2[C@H](Cc3ccccc3)NC(=O)C23[C@H](OC(C)=O)/C=C/[C@](C)(O)C(=O)[C@@H](C)C/C=C/[C@H]3[C@@H]1O` (stereo partly specified): the fold change stood at 0.464.

As to `CCCCC/C=C\C/C=C\C/C=C\C/C=C\CCCC(=O)NCCCC(=O)O`, the fold change worked out at 1.25.

As to `CC1OC(O[C@H]2C[C@@H](O)[C@]3(CO)[C@H]4[C@H](O)C[C@]5(C)[C@@H](C6=CC(=O)OC6)CC[C@]5(O)[C@@H]4CC[C@]3(O)C2)C(O)C(O)C1O` (stereo partly specified), the fold change is 1.17.

Turning to `N[C@H]1C[C@@H]1c1ccccc1`, the fold change is 1.15 and 1.49.

For `CCCCC/C=C\C/C=C\C/C=C\C/C=C\CCCC(=O)Nc1cccc([N+](=O)[O-])c1`, the fold change worked out at 0.782.

As to `CCCCCC(/C=C/C=O)OO` (stereo unspecified), the fold change amounted to 1.26.

Consider `CCCCC/C=C\C/C=C\C/C=C\C/C=C\CCCC(=O)OCCN`, for which the fold change stood at 0.893.

Take `Cc1cc(C(C#N)c2ccc(Cl)cc2)c(Cl)cc1NC(=O)c1cc(I)cc(I)c1O` (stereo unspecified): the fold change was 0.325 and 0.48 and 1.33.

Regarding `C[C@H](N)C(=O)N[C@@H](C)C(=O)N[C@@H](Cc1ccccc1)C(=O)CCl` (H-Ala-Ala-Phe-CH2Cl), the fold change was 1.41.

Consider `CC[C@@]1(O)C(=O)OCc2c1cc1n(c2=O)-c2cc3ccccc3nc2C1`, for which the fold change worked out at 0.79.

Consider `CC(C)(O)[C@H]1O[C@H]2CC[C@@]3(C)[C@@](O)(CC[C@H]4Cc5c([nH]c6ccccc56)[C@@]43C)C2=CC1=O`, for which the fold change was 1.67.

For `CCNC(=O)[C@H]1O[C@@H](n2cnc3c(N)ncnc32)[C@@H](O)C1O` (stereo partly specified), the fold change came out at 0.965.

In the case of `CO/C1=C\C(C)=C\[C@@H](C)[C@@H](O)[C@@H](C)C/C(C)=C/C=C/[C@H](OC)[C@@H]([C@@H](C)[C@@H](O)[C@H](C)[C@@]2(O)C[C@@H](O)[C@H](C)[C@@H](C(C)C)O2)OC1=O`, the fold change was found to be 1.29.

`CCCCC/C=C\C/C=C\C/C=C\C/C=C\CCCC(=O)NCCOP(=O)(O)O`: the fold change worked out at 0.95.

On to `CCCCC/C=C\C/C=C\C/C=C\C/C=C\CCCC(=O)NC[C@@H](C)O`, for which the fold change is 0.786.

On to `CO[C@@H]1C[C@@H](C[C@H]2CC[C@H](C)[C@H]([C@@H](C)C(=O)O)O2)O[C@]2(O[C@](C)([C@H]3CC[C@@](C)([C@@H]4O[C@@H]([C@H]5O[C@@](O)(CO)[C@H](C)C[C@@H]5C)C[C@@H]4C)O3)C[C@H]2C)[C@@H]1C`, for which the fold change worked out at 1.75.

Turning to `CCCCC/C=C\C/C=C\C/C=C\C/C=C\CCCC(=O)N[C@@H](C)CO`, the fold change is 0.734.

With `COC(C/C=C/C=C/CC/C=C\CC(C)/C=C\C(=C/C(=O)O)CC(=O)O)/C(C)=C\C=C(/C)C(=O)O` (stereo unspecified), the fold change turned out to be 1.25.

Consider `CNCCCCCCN(C)N(O)N=O`, for which the fold change came out at 0.973.

Consider `CCCCCCCC/C=C\CCCCCCCC(=O)Nc1ccccc1`, for which the fold change was found to be 0.81.

Take `CCCCC/C=C\C/C=C\C/C=C\C/C=C\CCCC(=O)NOCCO`: the fold change was determined as 0.519.

As for `C=C1[C@@H](C)[C@H]2[C@H](Cc3ccccc3)NC(=O)[C@]23OC(=O)/C=C/[C@H](O)CCC[C@@H](C)C/C=C/[C@H]3[C@@H]1O`, the fold change is 1.09.

With `CCCCCCC(=O)O[C@H]1CC[C@H]2[C@@H]3C[C@H](O)C4=CC(=O)CC[C@]4(C)[C@H]3CC[C@]12C`, the fold change was 1.11.

In the case of `CCCCC/C=C\C/C=C\C/C=C\C/C=C\CCCC(=O)O[C@H](COC(=O)CCCCCCCCCCCCCCCCC)COP(=O)([O-])OCC[N+](C)(C)C`, the fold change is 0.766.

As to `C[C@@]1(CO)[C@H](O)CC[C@@]2(C)[C@H]1CC[C@H]1C[C@@H]3C[C@@]12CC[C@]3(O)CO`, the fold change worked out at 0.966.

Turning to `COC[C@H]([C@@H](O)[C@@H](O)C(=O)NCC[C@@H](C)c1nc(/C=C/C[C@H]2OC3(C[C@H](O)[C@H]2C)OC([C@@H](C[C@@H](O)[C@@H](C)[C@@H](O)[C@@H](C)/C=C(C)/C(C)=C/C=C/C(C)=C\C#N)OC)[C@@H](OP(=O)(O)O)C3(C)C)co1)N(C)C` (stereo partly specified), the fold change stood at 1.44.

Regarding `OOCCC/C=C/c1ccccc1`, the fold change turned out to be 0.789.

On to `COc1cc(/C=C\c2ccc(OC)c(O)c2)cc(OC)c1`, for which the fold change is 0.882.

For the compound `CCCCC/C=C\C/C=C\C/C=C\C/C=C\CCCC(=O)N[C@H](C)COP(=O)(O)O`, the fold change worked out at 0.754.

Turning to `CCCCC/C=C\C/C=C\C/C=C\C/C=C\CCCC(=O)Nc1ccc(O)cc1C`, the fold change stood at 0.979.

For the compound `CC(C)CC(NP(=O)(O)OC1OC(C)C(O)C(O)C1O)C(=O)NC(Cc1c[nH]c2ccccc12)C(=O)O` (stereo unspecified), the fold change worked out at 0.289.
